# Results reported in the antibiotic and cytotoxicity screens of Wong et al. (2023).
# Out of some 39,000 compounds screened, about 3,300 (8.5%) were called active. This excerpt belongs to a sample that is enriched for actives.
# Test system: HepG2
# Test: cytotoxicity call (relative viability < 0.9)
# Settings: 10 µM
row,SMILES,cytotoxicity call
1,C[C@H](CO)N1C[C@H](C)[C@H](CN(C)S(C)(=O)=O)Oc2ccc(NS(=O)(=O)c3cccs3)cc2CC1=O,inactive
2,Cc1ccc(S[C@]2(C(=O)NCC(F)(F)F)CC(=O)N(Cc3ccccc3)[C@@H]2c2ccc(CO)cc2I)cc1,inactive
3,O=C(/C=C/c1ccc(O)c(O)c1)O[C@@H]1[C@H](O)C[C@@](O)(C(=O)O)C[C@H]1OC(=O)/C=C/c1ccc(O)c(O)c1,inactive
4,CN1CCN(C2=Nc3cc(Cl)ccc3Nc3ccccc32)CC1,inactive
5,COc1ccccc1C#Cc1ccc2c(c1)O[C@H](CN(C)Cc1cccnc1)[C@H](C)CN([C@H](C)CO)S2(=O)=O,inactive
6,C[C@@H]1CCCCO[C@H](CN(C)Cc2ccccc2)[C@H](C)CN([C@H](C)CO)C(=O)c2cc(NC(=O)Cc3ccccc3)ccc2O1,inactive
7,Cc1cc(F)ccc1S(=O)(=O)N1[C@@H]2CC[C@@H](C2)[C@H]1c1nc2cccc(OCc3ccc(F)cc3)c2[nH]1,inactive
8,C[C@@]12CC[C@@H]3c4ccc(O)cc4C[C@H](CCCCCCCCC[S@@](=O)CCCC(F)(F)C(F)(F)F)[C@@H]3[C@@H]1CC[C@@H]2O,inactive
9,C[C@@H]1CN([C@H](C)CO)C(=O)CCCn2nncc2CO[C@@H]1CN(C)C(=O)Nc1ccc(N2CCN(C)CC2)cc1,inactive
10,COc1ccc2c3c(n(c2c1)C)[C@H](CO)N(C[C@]13CCN(CC1)C(=O)c1ccccc1F)C(=O)Nc1ccc(cc1)F,inactive
11,C[C@H](CO)N1C[C@H](C)[C@@H](CN(C)Cc2ccc(-c3ccccc3)cc2)Oc2ccc(NC(=O)Cc3cn(C)c4ccccc34)cc2C1=O,inactive
12,C[C@H]1CN([C@@H](C)CO)C(=O)c2cc(NC(=O)Nc3cccc4ccccc34)ccc2O[C@@H]1CN(C)C(=O)Nc1ccc(F)cc1,inactive
13,CN(C)CC(=O)N[C@H]1C=C[C@@H](CC(=O)NCCN2CCCCC2)O[C@@H]1CO,active
14,C[C@H]1CN([C@@H](C)CO)C(=O)Cc2cc(NC(=O)C3CCCCC3)ccc2O[C@H]1CN(C)Cc1ccc(C(=O)Nc2ccccc2N)cc1,inactive
15,C[C@H]1CN([C@@H](C)CO)C(=O)Cc2cc(NC(=O)CCCCCC(=O)Nc3ccccc3N)ccc2O[C@@H]1CN(C)Cc1ccc(-c2ccccc2)cc1,inactive
16,CCOC(=O)[C@H]1C/C=C/C[C@H](C(=O)OCC)C(=O)O[C@H]2[C@@H](OC)O[C@H](CO)[C@@H](OC(=O)Nc3ccc4c(c3)OCO4)[C@@H]2OC1=O,active
17,C[C@H](CO)N1C[C@H](C)[C@@H](CN(C)C(=O)Nc2cccc(F)c2)OCc2ccccc2-c2ccccc2C1=O,inactive
18,C[C@@H]1[C@@H]([Si](C)(C)F)[C@H](CC(=O)N(CCO)Cc2ccccc2)O[C@@]12C(=O)N(c1ccccc1)c1ccccc12,active
19,C[C@H]1CN([C@@H](C)CO)C(=O)c2cccc(NC(=O)C3CCOCC3)c2O[C@H]1CN(C)C(=O)NC1CCCCC1,inactive
20,C[C@H](NC(=O)C[C@@H]1C[C@H]2c3cc(NC(=O)Nc4ccc(C(F)(F)F)cc4)ccc3O[C@H]2[C@@H](CO)O1)c1ccccc1,inactive
21,CN1CCN(C(=O)C[C@@H]2C[C@H]3c4cc(NC(=O)c5ccc6c(c5)OCO6)ccc4O[C@H]3[C@@H](CO)O2)CC1,inactive
22,CN(C)C(=O)C[C@H]1CC[C@H](NC(=O)C2CCOCC2)[C@H](CO)O1,inactive
23,C[C@H](CO)N1C[C@H](C)[C@@H](CN(C)Cc2ccc(Cl)c(Cl)c2)OCCCC[C@H](C)Oc2ccc(N(C)C)cc2C1=O,inactive
24,CO[C@@H](C(=O)N(C)C[C@@H]1OCc2ccccc2-c2c(n(C)c3ccccc23)C(=O)N([C@@H](C)CO)C[C@H]1C)c1ccccc1,inactive
25,CN(C)C(=O)c1ccc(-c2cccc(-c3nc(C(=O)NCc4ccccc4)cc4c3[C@@H](CCO)N([S@@](=O)C(C)(C)C)C4)c2)cc1,inactive
26,CNC1C(OC2OC(CO)C(N)C(O)C2O)OC2CC(N)C(OC3C(N)CC(N)C(O)C3O)OC2C1O.O=S(=O)(O)O (stereo not drawn),inactive
27,CC1(C(=O)O)CCC2(C)CCC3(C)C(=CC(=O)C4C5(C)CCC(O)C(C)(C)C5CCC43C)C2C1 (stereo not drawn),inactive

row,SMILES,cytotoxicity call
1,C[C@@H]1CCCCO[C@@H](CN(C)Cc2ccc(Cl)c(Cl)c2)[C@H](C)CN([C@H](C)CO)C(=O)c2cc(NS(=O)(=O)c3cccs3)ccc2O1,inactive
2,COc1ccc(C(=O)O)c(O)c1OC,inactive
3,C[C@H]1CN([C@@H](C)CO)S(=O)(=O)c2ccc(C#Cc3ccccc3)cc2O[C@@H]1CN(C)C(=O)c1ccccn1,inactive
4,COc1ccc(NC(=O)Nc2ccc3c(c2)C(=O)N([C@@H](C)CO)C[C@H](C)[C@@H](CN(C)S(=O)(=O)c2ccc(C)cc2)OCCCC[C@@H](C)O3)cc1,active
5,C[C@H](O)C#Cc1ccc2c(c1)O[C@H](CN(C)C(=O)c1ccncc1)[C@H](C)CN([C@@H](C)CO)S2(=O)=O,inactive
6,COc1cc(CN2CCC(C(=O)N[C@@H](c3ccc(F)cc3)c3ccc4ccccc4n3)CC2)cc(OC)c1,active
7,C[C@H](CO)N1C[C@H](C)[C@H](CN(C)C(=O)NC2CCCCC2)OCCCC[C@H](C)Oc2ccc(NC(=O)c3ccncc3)cc2C1=O,inactive
8,C[C@H](CO)N1C[C@H](C)[C@H](CN(C)Cc2ccc3c(c2)OCO3)Oc2ccc(NS(C)(=O)=O)cc2C1=O,inactive
9,Cc1ccc(S(=O)(=O)N(C)C[C@@H]2Oc3ncc(-c4ccncc4)cc3C(=O)N([C@H](C)CO)C[C@H]2C)cc1,inactive
10,O.OCC1OC(OC2C(CO)OC(O)C(O)C2O)C(O)C(O)C1O (stereo not drawn),active
11,C[C@@H]1CCCCO[C@@H](CN(C)C(=O)Nc2cccc3ccccc23)[C@H](C)CN([C@H](C)CO)C(=O)c2cc(NC(=O)NC3CCCCC3)ccc2O1,inactive
12,Cc1noc(C)c1NC(=O)N(C)C[C@H]1Oc2ccc(NC(=O)c3ccncc3)cc2C(=O)N([C@H](C)CO)C[C@H]1C,inactive
13,Cc1noc(C)c1NC(=O)Nc1cccc2c1O[C@@H](CN(C)Cc1ccc(C(=O)Nc3ccccc3N)cc1)[C@@H](C)CN([C@H](C)CO)C2=O,inactive
14,CC(C)NC(=O)N(C)C[C@H]1Oc2ccc(NS(=O)(=O)c3cccs3)cc2C(=O)N([C@H](C)CO)C[C@H]1C,inactive
15,C[C@@H]1CN([C@H](C)CO)C(=O)c2cc(NC(=O)NC3CCCCC3)ccc2O[C@@H](C)CCCCO[C@@H]1CN(C)S(=O)(=O)c1ccc(F)cc1,inactive
16,Nc1ccccc1C(=O)N[C@H]1CCCCNC1=O,inactive
17,O=C(CCCCCNC(=O)OCCCCO[C@@H]1C[C@H](C2CCCCC2)C=C(C(=O)N2CCOCC2)O1)NO,inactive
18,C[C@@H]1CN([C@@H](C)CO)C(=O)c2cc(NC(=O)Nc3ccc(C(F)(F)F)cc3)ccc2O[C@@H](C)CCCCO[C@H]1CN(C)Cc1ccccc1,active
19,O=C(C[C@@H]1CC=CC[C@H](NC(=O)OCC2c3ccccc3-c3ccccc32)C(=O)O[C@H](c2ccccc2)CNC1=O)N[C@@H](CO)Cc1ccccc1,inactive
20,C[C@@H]1CN([C@@H](C)CO)C(=O)c2cc(NC(=O)Nc3ccccc3)ccc2O[C@H]1CN(C)Cc1ccc(Cl)c(Cl)c1,active
21,O=C(CCCCC(=O)N/N=C/c1cc(I)cc(I)c1O)NO,inactive
22,CC(C)[C@H](NC=O)C(=O)OC[C@H](O)[C@H](O)[C@H](O)[C@H](O)COC(=O)[C@H](NC=O)C(C)C,inactive
23,CCCCS(=N)(=O)CC[C@@H](N)C(=O)O (stereo partly drawn),inactive
24,O=C1OCCN1N=Cc1ccc([N+](=O)[O-])o1,active
25,C[C@H]1CN([C@@H](C)CO)C(=O)c2cc(C#CC3(O)CCCC3)cnc2O[C@@H]1CN(C)S(=O)(=O)c1ccccc1,inactive
26,C[C@H](CO)N1C[C@H](C)[C@@H](CN(C)C(=O)NC2CCCCC2)OCCCC[C@H](C)Oc2ccc(NS(=O)(=O)c3cccs3)cc2C1=O,inactive
